The values below come from ChEMBL document CHEMBL1961873, “Compounds: GSK PKIS; Assays: Nanosyn kinase panel” (2012).

Test [1] concerns Epidermal growth factor receptor (Homo sapiens), P00533 [T790M]. The conditions noted are these: at 1 µM.
Test [2] deals with Epidermal growth factor receptor (Homo sapiens), P00533 [L858R,T790M]. The following applies: at 0.1 µM.
For test [3] the test system is unchanged. The conditions noted are these: at 1 µM.
Test [4] addresses Ephrin type-A receptor 2 (Homo sapiens) (UniProt P29317). The conditions noted are these: at 0.1 µM.
The target is the same in test [5]. The following applies: at 1 µM.
Test [6] concerns the target T1, Ephrin type-A receptor 3 (Homo sapiens) (UniProt P29320).
T1 sequence (whole entry): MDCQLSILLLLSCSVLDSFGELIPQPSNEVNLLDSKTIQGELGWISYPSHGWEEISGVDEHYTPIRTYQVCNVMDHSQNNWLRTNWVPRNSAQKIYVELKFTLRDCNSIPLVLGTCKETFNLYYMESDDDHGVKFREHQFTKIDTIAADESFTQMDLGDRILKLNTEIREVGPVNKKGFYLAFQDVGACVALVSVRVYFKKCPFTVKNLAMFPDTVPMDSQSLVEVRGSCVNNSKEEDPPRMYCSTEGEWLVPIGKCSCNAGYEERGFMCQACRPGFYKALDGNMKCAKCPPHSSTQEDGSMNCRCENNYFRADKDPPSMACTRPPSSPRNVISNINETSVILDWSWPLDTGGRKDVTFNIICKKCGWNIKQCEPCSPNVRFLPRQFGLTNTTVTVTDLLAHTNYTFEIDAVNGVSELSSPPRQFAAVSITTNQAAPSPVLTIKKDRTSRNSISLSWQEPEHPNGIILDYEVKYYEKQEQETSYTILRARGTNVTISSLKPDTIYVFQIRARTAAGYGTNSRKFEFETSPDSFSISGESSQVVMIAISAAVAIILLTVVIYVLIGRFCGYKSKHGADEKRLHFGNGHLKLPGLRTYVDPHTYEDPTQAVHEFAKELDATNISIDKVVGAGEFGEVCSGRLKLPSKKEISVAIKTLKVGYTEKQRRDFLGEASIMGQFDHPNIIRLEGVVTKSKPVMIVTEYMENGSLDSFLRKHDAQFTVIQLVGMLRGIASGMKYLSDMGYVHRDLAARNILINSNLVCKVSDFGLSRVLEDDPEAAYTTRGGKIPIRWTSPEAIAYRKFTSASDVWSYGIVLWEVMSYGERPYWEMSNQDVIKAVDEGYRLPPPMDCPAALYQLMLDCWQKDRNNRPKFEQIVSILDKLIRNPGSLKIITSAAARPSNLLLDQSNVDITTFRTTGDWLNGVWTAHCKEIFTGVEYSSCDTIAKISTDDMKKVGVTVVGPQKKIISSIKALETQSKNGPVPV
The following applies: at 0.1 µM.

The target of test [7] is T1, Ephrin type-A receptor 3 (Homo sapiens). The conditions noted are these: at 1 µM.
The target of test [8] is Ephrin type-A receptor 4 (Homo sapiens) (UniProt P54764). The following applies: at 0.1 µM.
Ephrin type-A receptor 4 (Homo sapiens), sequence (P54764 whole entry): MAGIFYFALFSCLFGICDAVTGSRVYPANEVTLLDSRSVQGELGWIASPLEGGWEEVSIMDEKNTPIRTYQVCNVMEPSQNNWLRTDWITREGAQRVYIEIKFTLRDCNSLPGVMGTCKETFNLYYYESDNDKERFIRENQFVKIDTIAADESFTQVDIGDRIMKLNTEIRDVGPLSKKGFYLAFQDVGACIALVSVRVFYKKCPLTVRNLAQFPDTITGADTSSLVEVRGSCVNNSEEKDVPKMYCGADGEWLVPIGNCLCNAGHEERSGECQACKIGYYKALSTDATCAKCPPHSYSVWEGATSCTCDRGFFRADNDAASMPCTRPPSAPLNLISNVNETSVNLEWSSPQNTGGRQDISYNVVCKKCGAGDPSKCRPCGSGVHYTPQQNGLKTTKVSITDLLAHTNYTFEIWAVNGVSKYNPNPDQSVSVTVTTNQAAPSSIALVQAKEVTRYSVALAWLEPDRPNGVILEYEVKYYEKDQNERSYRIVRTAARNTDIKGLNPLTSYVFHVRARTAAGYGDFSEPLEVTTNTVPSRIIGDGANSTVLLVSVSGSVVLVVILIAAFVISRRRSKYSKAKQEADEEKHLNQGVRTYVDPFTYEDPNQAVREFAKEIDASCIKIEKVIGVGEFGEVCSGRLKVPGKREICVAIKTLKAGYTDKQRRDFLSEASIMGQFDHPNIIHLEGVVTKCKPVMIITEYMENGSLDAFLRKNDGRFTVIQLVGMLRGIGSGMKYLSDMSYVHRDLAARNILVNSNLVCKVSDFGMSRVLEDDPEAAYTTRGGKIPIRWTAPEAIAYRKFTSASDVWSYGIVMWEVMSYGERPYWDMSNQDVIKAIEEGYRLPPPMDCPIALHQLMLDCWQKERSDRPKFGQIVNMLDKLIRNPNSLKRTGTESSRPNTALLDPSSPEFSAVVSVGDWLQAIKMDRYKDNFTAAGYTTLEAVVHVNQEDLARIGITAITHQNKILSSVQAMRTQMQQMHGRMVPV
Test [9] has the same target. The conditions noted are these: at 1 µM.
Test [10] addresses T2, Ephrin type-B receptor 2 (Homo sapiens) (UniProt P29323).
T2 sequence (whole entry): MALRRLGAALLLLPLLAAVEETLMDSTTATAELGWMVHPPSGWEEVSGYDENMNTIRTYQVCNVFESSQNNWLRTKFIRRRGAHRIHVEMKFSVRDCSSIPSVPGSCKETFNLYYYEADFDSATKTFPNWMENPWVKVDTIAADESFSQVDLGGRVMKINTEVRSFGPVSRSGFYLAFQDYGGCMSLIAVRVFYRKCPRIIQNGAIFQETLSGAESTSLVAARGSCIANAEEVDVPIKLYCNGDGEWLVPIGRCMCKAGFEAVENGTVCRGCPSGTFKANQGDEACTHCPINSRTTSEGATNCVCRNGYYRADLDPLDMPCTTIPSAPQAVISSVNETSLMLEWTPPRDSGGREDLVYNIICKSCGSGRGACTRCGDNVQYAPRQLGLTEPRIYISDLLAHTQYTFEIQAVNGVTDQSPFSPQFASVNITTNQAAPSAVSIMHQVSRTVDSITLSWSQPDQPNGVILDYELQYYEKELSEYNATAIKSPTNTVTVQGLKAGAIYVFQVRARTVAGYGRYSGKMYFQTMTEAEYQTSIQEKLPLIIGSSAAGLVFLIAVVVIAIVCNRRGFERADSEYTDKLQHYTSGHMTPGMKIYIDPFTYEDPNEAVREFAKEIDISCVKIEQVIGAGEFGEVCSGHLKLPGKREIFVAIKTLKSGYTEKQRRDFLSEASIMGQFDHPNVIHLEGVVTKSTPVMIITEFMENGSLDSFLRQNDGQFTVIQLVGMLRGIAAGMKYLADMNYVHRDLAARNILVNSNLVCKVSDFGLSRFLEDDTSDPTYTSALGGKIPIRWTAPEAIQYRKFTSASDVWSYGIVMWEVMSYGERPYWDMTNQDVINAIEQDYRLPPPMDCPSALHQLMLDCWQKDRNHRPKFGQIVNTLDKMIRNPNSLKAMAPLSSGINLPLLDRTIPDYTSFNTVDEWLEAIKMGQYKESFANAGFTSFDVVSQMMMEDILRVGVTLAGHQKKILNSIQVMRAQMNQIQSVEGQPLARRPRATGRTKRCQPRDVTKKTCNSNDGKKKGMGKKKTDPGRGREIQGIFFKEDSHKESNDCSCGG
The following applies: at 0.1 µM.

Epidermal growth factor receptor (Homo sapiens), P00533 [T790M], sequence (P00533 whole entry T790M): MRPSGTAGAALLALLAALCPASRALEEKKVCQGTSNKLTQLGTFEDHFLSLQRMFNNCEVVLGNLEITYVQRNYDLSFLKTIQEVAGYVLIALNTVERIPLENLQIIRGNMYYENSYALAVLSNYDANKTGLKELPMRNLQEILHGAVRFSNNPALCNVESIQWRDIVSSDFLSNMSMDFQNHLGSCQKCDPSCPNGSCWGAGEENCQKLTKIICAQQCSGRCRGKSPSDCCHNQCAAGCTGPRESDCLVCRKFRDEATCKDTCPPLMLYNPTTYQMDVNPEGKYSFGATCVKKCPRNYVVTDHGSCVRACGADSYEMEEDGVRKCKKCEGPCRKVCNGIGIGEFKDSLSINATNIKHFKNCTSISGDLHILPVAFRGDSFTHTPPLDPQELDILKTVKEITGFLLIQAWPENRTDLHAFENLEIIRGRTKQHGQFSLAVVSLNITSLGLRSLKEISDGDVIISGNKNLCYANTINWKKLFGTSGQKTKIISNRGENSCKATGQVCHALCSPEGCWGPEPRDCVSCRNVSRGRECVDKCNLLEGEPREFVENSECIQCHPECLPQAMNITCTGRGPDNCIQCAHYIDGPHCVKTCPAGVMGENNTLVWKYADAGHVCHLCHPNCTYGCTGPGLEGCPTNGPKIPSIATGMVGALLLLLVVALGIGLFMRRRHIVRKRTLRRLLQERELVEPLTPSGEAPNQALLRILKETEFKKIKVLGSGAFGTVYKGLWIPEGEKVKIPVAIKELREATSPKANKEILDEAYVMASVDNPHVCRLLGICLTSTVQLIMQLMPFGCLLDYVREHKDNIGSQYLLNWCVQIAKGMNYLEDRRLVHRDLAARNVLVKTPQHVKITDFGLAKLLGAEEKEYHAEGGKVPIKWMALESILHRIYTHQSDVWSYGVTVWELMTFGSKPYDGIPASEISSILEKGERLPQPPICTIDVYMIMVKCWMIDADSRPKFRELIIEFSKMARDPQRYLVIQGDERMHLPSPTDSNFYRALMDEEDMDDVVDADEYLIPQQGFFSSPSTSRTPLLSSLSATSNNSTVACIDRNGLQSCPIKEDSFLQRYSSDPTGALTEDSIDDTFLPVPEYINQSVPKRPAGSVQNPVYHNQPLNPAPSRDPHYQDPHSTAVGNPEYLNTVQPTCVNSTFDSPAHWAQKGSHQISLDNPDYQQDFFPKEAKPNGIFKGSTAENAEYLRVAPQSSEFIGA
Epidermal growth factor receptor (Homo sapiens), P00533 [L858R,T790M], sequence (P00533 whole entry T790M/L858R, looked up): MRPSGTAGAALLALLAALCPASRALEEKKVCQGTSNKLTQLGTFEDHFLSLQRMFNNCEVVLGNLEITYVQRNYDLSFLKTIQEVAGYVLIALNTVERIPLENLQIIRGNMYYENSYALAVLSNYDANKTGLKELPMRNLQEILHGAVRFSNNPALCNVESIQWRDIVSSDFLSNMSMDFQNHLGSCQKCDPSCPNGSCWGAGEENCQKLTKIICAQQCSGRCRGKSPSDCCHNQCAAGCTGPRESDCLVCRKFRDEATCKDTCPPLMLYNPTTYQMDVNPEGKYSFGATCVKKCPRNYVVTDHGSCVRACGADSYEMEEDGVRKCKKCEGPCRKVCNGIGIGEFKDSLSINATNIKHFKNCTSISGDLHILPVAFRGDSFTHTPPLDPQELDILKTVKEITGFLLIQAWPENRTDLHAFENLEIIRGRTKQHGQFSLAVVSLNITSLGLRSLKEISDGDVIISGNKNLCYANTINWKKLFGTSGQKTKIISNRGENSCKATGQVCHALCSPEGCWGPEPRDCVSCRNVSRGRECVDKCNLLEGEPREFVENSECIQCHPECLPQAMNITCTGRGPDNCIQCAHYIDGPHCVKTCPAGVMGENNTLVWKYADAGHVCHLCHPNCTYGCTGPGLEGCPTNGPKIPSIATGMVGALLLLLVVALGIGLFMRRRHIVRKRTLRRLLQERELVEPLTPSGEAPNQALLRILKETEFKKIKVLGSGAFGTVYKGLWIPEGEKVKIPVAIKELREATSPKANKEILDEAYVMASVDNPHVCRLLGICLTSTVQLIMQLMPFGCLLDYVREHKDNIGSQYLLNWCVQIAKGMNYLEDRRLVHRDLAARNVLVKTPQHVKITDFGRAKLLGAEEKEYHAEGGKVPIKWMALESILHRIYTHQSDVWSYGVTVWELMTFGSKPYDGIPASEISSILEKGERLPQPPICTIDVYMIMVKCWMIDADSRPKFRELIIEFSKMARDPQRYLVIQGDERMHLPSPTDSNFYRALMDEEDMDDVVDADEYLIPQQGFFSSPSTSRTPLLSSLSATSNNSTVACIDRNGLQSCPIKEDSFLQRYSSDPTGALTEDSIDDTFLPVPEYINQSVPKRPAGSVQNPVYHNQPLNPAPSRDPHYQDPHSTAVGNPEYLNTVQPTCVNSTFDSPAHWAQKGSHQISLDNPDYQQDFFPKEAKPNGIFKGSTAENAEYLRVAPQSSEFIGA
Ephrin type-A receptor 2 (Homo sapiens), sequence (P29317 whole entry): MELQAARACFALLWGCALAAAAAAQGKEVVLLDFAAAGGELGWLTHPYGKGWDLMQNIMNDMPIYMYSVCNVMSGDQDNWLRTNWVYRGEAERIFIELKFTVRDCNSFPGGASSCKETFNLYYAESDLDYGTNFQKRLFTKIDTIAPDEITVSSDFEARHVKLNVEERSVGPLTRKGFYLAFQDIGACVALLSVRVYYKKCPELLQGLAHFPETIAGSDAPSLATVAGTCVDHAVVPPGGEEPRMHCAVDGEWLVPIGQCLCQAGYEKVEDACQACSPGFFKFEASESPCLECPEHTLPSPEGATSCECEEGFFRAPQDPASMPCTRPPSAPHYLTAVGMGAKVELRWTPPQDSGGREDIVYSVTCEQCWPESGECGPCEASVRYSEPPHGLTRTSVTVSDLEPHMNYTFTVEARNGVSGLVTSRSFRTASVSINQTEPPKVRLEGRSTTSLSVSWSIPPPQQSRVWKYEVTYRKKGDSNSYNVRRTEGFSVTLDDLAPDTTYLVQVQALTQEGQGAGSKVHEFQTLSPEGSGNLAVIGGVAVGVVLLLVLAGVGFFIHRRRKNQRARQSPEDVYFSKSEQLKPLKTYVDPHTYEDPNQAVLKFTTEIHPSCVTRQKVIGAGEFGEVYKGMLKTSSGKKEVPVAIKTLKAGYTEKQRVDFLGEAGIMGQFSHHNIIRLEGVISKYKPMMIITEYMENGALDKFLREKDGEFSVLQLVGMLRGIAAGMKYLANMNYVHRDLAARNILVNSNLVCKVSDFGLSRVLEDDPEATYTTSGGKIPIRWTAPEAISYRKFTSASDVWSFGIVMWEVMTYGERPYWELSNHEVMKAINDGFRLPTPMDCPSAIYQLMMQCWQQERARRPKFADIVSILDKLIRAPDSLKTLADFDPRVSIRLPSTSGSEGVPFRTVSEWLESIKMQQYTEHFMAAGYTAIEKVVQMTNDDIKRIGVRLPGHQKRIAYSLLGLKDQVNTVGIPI

Turning to `CCN1CCC(CC(=O)Nc2n[nH]c3nnc(-c4cccc(F)c4F)cc23)CC1`, the inhibition came out at 3.4% in [1]; 1.92% in test [2]; 1.26% in test [3]; 0.75% in [4]; 1.02% in test [5]; 3.31% in [6]. Further, the inhibition in test [7] is 2.84%; in [8], 5.3%; in test [9] it was 7.67%; in test [10], -4.82%.
As to `CS(=O)(=O)CCNCc1ccc(-c2ccc3ncnc(Nc4ccc(OCc5ccccc5)c(C(F)(F)F)c4)c3c2)o1`, the inhibition in test [1] worked out at 2.12%; in test [2], 3.43%; in [3], 0.97%; in [4] it was 2.24%; in test [5], 0.59%; in test [6], 8.45%. Further, the inhibition stood at 2.73% in test [7], 6.33% in test [8], 7.84% in test [9] and 7.71% in [10].
On to `CC(=O)Nc1cccc(C#Cc2cncnc2Nc2ccc(OCc3cccc(F)c3)c(Cl)c2)c1`, for which the inhibition in test [4] was determined as 4.33%; in test [5], 2.42%; in test [6] it was 4.65%; in [7], 3.23%; in test [8], 8.19%; in test [9], 0.69%. Also, the inhibition in [10] was 6.52%.
On to `COc1cc2c(cc1Nc1nc(Nc3ccsc3C(N)=O)c3cc[nH]c3n1)N(C(=O)CN(C)C)CCC2(C)C`, for which the inhibition in test [1] was 70.8%; in [2], 51.9%; in test [3] it was 84.7%; in [4], 1.53%; in test [5] it was 0.81%; in [6], 4.65%. Moreover, the inhibition in test [7] was 4.34%; in test [8], 7.86%; in [9], 6.49%; in test [10], 6.01%.
Turning to `CCn1c(-c2nonc2N)nc2c(C#CC(C)(C)O)ncc(OC3CCNCC3)c21`, the inhibition in test [1] is 1.16%; in test [2], 1.78%; in [3], 0.14%; in test [4] it was 1.52%; in test [5] it was 0.34%; in [6], 1.03%. Also, the inhibition was 3.69% in [7], 4.06% in test [8], 6.59% in test [9] and -2.87% in test [10].
`Fc1ccc(-c2nn3ccccc3c2-c2ccncc2)cc1`: the inhibition in test [4] is -1.52%; in [5] it was -1.41%; in test [6], 3.94%; in [7] it was 5.1%; in test [8] it was 5.14%; in test [9] it was 11.7%. Besides, in test [10], the inhibition worked out at 5.2%.
With `CC(=O)NCc1cccc(C#Cc2cncnc2Nc2ccc(OCc3cccc(F)c3)c(Cl)c2)c1`, the inhibition in [1] is 0.3%; in test [2], 1.41%; in test [3] it was 1.74%; in test [4], -3.31%; in test [5], -4.19%; in test [6], -2.09%. For the same molecule, the inhibition in test [7] is 0.64%; in test [8], -2.22%; in test [10], 0.63%.
In the case of `Fc1cccc(COc2ccc(Nc3ncnc4sc(-c5ccco5)cc34)cc2Cl)c1`, the inhibition in [1] came out at 3.73%; in test [2] it was 0.58%; in [3], 3.48%; in test [4] it was 2.14%; in [5] it was 1.92%; in [6] it was 3.15%. The inhibition worked out at 4.97% in test [7], 7.43% in test [8], 9.74% in test [9] and 9.21% in test [10].
Consider `CNC(=O)c1cccc(C#Cc2cncnc2Nc2ccc(OCc3cccc(F)c3)c(Cl)c2)c1`, for which the inhibition was 4.1% in test [1]; -0.69% in test [2]; 1.65% in test [3]; 2.11% in [4]; -0.11% in test [5]; 1.08% in test [6]. Also, the inhibition in test [7] stood at 0.39%; in [8], 5.81%; in [9], 6.8%; in test [10], 3.54%.
For `Nc1nc(-c2ccc(F)cc2)c(-c2ccc3ncccc3n2)s1`, the inhibition in test [1] was found to be 5.63%; in test [2], 4.54%; in test [3] it was 14.7%; in test [4] it was 0.69%; in [5], 0.59%; in test [6] it was 5.86%. The inhibition in test [7] was 6.22%; in test [8], 9.7%; in test [9] it was 14.6%; in test [10] it was 9.15%.
With `FC(F)(F)c1cccc(-c2nn3ncccc3c2-c2ccnc(Nc3ccc4c(c3)OCCO4)n2)c1`, the inhibition in test [1] was determined as 8.22%; in test [2], 2.69%; in test [3] it was 15.9%; in test [4], 2.29%; in test [5] it was 1.84%; in test [6] it was 2.54%. Further, the inhibition was 3.44% in test [7], 4.56% in test [8], 7.91% in test [9] and 3.11% in test [10].
In the case of `CC1=C(C(=O)Nc2cc(Cl)c3[nH]ncc3c2)C(c2ccc(C(F)(F)F)cc2)CC(=O)N1` (stereo not drawn), the inhibition in test [1] is 4.57%; in test [2] it was 1.19%; in test [3], 1.94%; in [4], -2.83%; in test [5], -2.1%; in test [6] it was 2.24%. Also, the inhibition in test [7] came out at 2.48%; in test [8], 8.02%; in test [9], 6.71%; in [10], 1.63%.
Consider `CCCN1CCC(c2ccc(Nc3nc(Nc4cc(F)ccc4C(N)=O)c4cc[nH]c4n3)c(OC)c2)CC1`, for which the inhibition in test [1] was 81.7%; in [2] it was 53.7%; in test [3] it was 89.1%; in [4], 1.29%; in [5], -0.82%; in test [6] it was 3.91%. Also, the inhibition in test [7] came out at 4.22%; in test [8] it was 6.74%; in [9], 12.9%; in [10], 6.06%.
With `CCn1c(-c2nonc2N)nc2ccccc21`, the inhibition in test [1] is -1.8%; in [2], 2%; in test [3], -0.39%; in [4] it was -0.14%; in test [5] it was 0.64%; in test [6] it was 5.44%. In addition, the inhibition in [7] was determined as 3.08%; in [8], 7.78%; in test [9], 9.13%; in test [10], 6.72%.
Turning to `COc1ccc(-c2cc3c(N)ncnc3o2)cc1`, the inhibition is -2.06% in test [1]; -0.41% in test [2]; -0.81% in test [3]; -3.93% in test [4]; -2.53% in [5]; -3.56% in test [6]. Besides, the inhibition in test [7] is -2.59%; in test [8], -2.85%; in test [9], 1.4%; in test [10], -3.46%.
With `COc1cc2ncn(-c3cc(OCc4ccccc4C(F)(F)F)c(C(=O)N(C)C)s3)c2cc1OC`, the inhibition in [1] is -1.36%; in test [2], 0.72%; in [3], -1.46%; in test [4] it was -1.69%; in test [5], -2.94%; in [6], 2.89%. The inhibition in [7] was 1.92%; in test [8], 2.87%; in test [9] it was 4.19%; in [10], 0.66%.
With `O=C(Nc1n[nH]c2cc(-c3ccc(F)cc3)ccc12)C1CC1`, the inhibition in test [1] is 1.6%; in test [2] it was 1.46%; in test [3], 1.41%; in [4] it was -2.34%; in test [5], -1.62%; in test [6], 2.89%. Further, the inhibition came out at 4.36% in test [7], 7.63% in [8], 4.17% in test [9] and 6.99% in [10].
